Experimental data as given in PubChem BioAssay (NCATS).
Inconclusive results are not listed. Activity calls are given as the source filed them. Unless noted, calls come from the whole dose curve; as a rule, active = well fitted curve in either direction with a large enough effect (not every such curve was filed as active); inconclusive = small, poorly fitted or top-dose-only effect, or another doubt; inactive = flat fitted curve, though single readings scatter.

How the values were obtained:
[1] = target: Lysosomal acid glucosylceramidase (Homo sapiens) (UniProt P04062); assay: Glucocerebrosidase-p2 (AID 348; in the data active = potency below about 10 µM; note: potency is the fitted concentration of half-maximal effect); conditions: purified GBA, blue fluorogenic substrate, 40 min
Lysosomal acid glucosylceramidase (Homo sapiens), sequence (P04062 whole entry, looked up): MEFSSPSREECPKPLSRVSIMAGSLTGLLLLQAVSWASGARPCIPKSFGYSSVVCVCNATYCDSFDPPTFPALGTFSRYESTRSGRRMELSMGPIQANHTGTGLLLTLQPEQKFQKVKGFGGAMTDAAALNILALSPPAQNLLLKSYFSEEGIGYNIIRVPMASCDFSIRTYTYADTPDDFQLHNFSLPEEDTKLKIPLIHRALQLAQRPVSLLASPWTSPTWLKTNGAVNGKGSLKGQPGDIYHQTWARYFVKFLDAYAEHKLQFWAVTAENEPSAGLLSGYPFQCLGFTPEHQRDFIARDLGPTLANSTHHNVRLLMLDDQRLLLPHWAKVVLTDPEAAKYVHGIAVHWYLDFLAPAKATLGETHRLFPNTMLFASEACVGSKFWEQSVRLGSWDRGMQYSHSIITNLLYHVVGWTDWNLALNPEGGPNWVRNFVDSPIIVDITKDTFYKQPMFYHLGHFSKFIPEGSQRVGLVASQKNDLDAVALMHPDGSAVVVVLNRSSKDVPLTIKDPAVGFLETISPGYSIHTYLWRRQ
In short: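 Compounds titrated from 0.6 nM upwards against 0.2 nM enzyme in pH 5.9 citric acid/KH2PO4, taurocholate, tween-20; blue fluorogenic substrate 80 uM, 40 min room temperature, stopped and read Ex 365/Em 440 for AC50.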

[2] = NFAT Signaling Pathway (AID 444); conditions: Jurkat NFAT-bla M1, carbachol, beta-lactamase ratio, 5 h; at 7.69 µM (top of the series) unless noted;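 note: carbachol stimulus at about its EC50 of 1 µM final; % is set by controls: 0 for no effect and ±100 for the full control effect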
In short: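 Jurkat cells carrying an NFAT-driven β-lactamase reporter and co-transfected muscarinic M1 receptor were treated with compound plus carbachol (1 uM final, an EC50 level) for 5 h at 37 °C. CCF4 loading followed for 1 h at RT; 460/530 nm ratio gave %activity.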

[3] = Stat Signaling Pathway (AID 446); conditions: ME-180 SIE beta-lactamase reporter, IL-6 stimulated, 5 h; at 7.69 µM (top of the series) unless noted;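 note: ME-180 cervical cancer cells given 40 pM IL-6 alongside compound; SIE-controlled beta-lactamase reporter measured as 460/530 nm FRET emission ratio; % is set by controls: 0 for no effect and ±100 for the full control effect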
In short: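 Reporter line: ME-180 cervical carcinoma, SIE-beta-lactamase. Treatment: compound with 40 pM IL-6, 5 hrs, 37 C, in low-serum OPTI-MEM with 10 mM HEPES pH 7.3. Detection: 460/530 nm fluorescence.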

[4] = target: Glucocorticoid receptor (Homo sapiens) (UniProt P04150); assay: GR-GFP Redistribution (AID 450;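 active = compounds whose dose series gives a full or clear partial fitted curve of increased nuclear translocation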; note: potency is the fitted concentration of half-maximal effect); conditions: U2OS GR-GFP nuclear translocation, laser cytometry, 2 h
Glucocorticoid receptor (Homo sapiens), sequence (P04150 whole entry, looked up, the tested form may be a part): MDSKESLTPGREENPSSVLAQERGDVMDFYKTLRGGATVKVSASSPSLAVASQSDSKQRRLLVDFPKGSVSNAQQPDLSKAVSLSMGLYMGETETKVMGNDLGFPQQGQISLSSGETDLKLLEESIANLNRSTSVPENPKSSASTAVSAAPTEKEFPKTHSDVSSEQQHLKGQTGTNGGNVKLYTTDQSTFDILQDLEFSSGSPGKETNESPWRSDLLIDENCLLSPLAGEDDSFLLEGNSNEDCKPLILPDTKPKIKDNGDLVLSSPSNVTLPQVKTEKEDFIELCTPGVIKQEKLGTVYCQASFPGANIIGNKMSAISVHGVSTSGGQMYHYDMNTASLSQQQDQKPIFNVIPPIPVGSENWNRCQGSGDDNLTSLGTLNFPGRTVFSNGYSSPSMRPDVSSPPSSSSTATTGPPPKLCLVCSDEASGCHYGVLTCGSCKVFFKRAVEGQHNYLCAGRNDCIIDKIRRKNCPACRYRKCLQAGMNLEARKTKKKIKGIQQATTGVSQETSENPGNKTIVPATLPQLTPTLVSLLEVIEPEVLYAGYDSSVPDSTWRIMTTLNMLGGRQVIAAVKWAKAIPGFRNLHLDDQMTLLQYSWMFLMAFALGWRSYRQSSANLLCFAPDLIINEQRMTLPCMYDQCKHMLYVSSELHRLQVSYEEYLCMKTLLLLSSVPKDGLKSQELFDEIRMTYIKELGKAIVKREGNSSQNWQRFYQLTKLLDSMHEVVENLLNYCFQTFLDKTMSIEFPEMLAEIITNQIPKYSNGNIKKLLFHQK

[5] = target: Glucocorticoid receptor (Homo sapiens) (UniProt P04150); assay: GR-EFC Redistribution (AID 451; calls by dose curve; note: potency is the fitted concentration of half-maximal effect); conditions: CHO-K1 GR-EFC translocation, beta-gal luminescence, 2 h
In short: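 CHO-K1 cells stably expressing nuclear-localized β-gal enzyme acceptor and GR fused C-terminally to the enzyme donor fragment; ligand-driven nuclear translocation restores β-gal by complementation. Compounds titrated up to 46 uM final, 2 h at 37 °C; luminescence read.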

[6] = target: Mitogen-activated protein kinase 10 (Mus musculus) (UniProt Q61831); assay: JNK3 AlphaScreen Assay (AID 530); conditions: JNK3 lysate, c-Jun phosphorylation; series mostly up to 11.4 µM;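 note: kinase came from lysate of stimulated human HepG2 cells; signal reports phosphorylation of biotinylated GST-cJun 1-79 at Ser73 with 10 µM ATP; % is set by controls: 0 for no effect and ±100 for the full control effect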
In short: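 JNK3 came from HepG2 lysates pre-activated with IL-1beta and TNF-alpha and phosphorylated biotinylated GST-cJun (1-79) at 10 uM ATP, pH 7.6, room temperature. Compounds were titrated. AlphaScreen signal used anti-phospho-cJun (Ser73) antibody.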

[7] = target: 3',5'-cyclic-AMP phosphodiesterase 4B (Homo sapiens) (UniProt Q07343); assay: qHTS Assay for Inhibitors of PDE-IV (AID 607; active = well fitted activation curve with a large enough effect in the main read-out, with a control signal flat, not every such curve was filed as active; note: % of control where 0% means no effect); conditions: HEK293 ACTOne CNG channel cells, membrane potential fluorescence; series mostly up to 22.9 µM
3',5'-cyclic-AMP phosphodiesterase 4B (Homo sapiens), sequence (Q07343 whole entry, looked up): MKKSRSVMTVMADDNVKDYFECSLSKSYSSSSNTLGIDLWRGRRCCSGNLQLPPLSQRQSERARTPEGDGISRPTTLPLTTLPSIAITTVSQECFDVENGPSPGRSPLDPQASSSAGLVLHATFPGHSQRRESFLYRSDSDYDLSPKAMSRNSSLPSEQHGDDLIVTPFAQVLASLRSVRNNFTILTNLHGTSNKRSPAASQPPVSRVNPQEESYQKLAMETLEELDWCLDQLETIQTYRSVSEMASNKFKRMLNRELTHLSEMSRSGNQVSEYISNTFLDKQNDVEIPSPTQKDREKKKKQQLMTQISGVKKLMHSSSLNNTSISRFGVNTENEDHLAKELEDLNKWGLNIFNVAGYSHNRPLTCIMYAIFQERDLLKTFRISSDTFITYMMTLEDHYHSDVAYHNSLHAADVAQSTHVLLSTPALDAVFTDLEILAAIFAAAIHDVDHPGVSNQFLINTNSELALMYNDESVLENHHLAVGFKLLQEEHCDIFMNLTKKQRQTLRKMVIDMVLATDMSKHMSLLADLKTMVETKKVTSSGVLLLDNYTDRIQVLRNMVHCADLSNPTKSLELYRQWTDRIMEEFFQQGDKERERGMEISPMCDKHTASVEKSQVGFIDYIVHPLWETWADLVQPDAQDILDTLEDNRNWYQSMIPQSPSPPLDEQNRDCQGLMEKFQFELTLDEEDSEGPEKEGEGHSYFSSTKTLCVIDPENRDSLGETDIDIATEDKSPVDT
In short: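 Cell-based read-out of cAMP via a modified cyclic nucleotide-gated channel and membrane potential dye (535/590 nm) in HEK293 cells expressing PDE4 endogenously. Compounds tested up to 22.9 uM final; 100 uM RO 20-1724 reference.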

[8] = target: Cytochrome P450 1A2 (Homo sapiens) (UniProt P05177); assay: p450-cyp1a2 (AID 410; calls by dose curve;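 note: -100% = full effect of reference inhibitor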); conditions: recombinant CYP1A2, luciferin-ME demethylation, luminescence; series mostly up to 11.4 µM
Cytochrome P450 1A2 (Homo sapiens), sequence (P05177 whole entry, looked up): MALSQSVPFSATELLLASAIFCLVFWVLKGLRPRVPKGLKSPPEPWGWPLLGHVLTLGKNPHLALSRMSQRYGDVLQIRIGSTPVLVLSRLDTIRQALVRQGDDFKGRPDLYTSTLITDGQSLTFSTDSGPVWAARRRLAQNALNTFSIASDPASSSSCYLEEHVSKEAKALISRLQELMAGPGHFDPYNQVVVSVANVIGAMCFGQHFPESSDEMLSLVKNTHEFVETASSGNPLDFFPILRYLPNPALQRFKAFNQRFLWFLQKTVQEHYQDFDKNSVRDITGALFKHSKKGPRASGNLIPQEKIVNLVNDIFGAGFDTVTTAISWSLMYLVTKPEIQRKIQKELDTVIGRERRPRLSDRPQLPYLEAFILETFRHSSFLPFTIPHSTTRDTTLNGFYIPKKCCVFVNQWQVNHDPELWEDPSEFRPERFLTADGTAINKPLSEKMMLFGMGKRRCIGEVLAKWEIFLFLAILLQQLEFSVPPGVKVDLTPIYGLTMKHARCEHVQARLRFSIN
In short: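 Human CYP1A2 (20nM) demethylated Luciferin-ME at its Km (100uM) in 100mM KPO4. After 10 min compound preincubation, NADPH regeneration ran the reaction 60 min at room temperature. Luciferin was read by luminescence, normalized to 57 uM furafylline.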

[9] = target: Guanine nucleotide-binding protein G(i) subunit alpha-1 (Homo sapiens) (UniProt P63096); assay: qHTS Assay for Inhibitors of RGS12 GoLoco Motif Activity (Green Fluorophore) (AID 879; active = well fitted curve in the direction sought with a large enough effect; an effect the other way counts as inactive or inconclusive;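 note: 0% = labeled peptide with Gαi1 and full inhibition = labeled peptide alone without protein; negative values mean loss of peptide binding seen as reduced polarization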); conditions: Galphai1/FITC-RGS12 GoLoco peptide, fluorescence polarization; series mostly up to 57.1 µM
Guanine nucleotide-binding protein G(i) subunit alpha-1 (Homo sapiens), sequence (P63096 whole entry, looked up): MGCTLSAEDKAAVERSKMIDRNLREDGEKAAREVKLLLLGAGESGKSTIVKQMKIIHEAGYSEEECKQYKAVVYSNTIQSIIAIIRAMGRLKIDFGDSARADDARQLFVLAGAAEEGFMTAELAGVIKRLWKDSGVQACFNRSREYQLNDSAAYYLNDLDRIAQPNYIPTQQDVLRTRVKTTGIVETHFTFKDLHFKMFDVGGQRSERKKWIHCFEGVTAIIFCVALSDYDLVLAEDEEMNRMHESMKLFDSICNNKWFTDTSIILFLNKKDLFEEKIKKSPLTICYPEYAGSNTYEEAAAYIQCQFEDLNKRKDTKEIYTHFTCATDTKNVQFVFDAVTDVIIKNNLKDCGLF
In short: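 Fluorescence polarization assay: 50 nM Gαi1 with 10 nM FITC-labeled RGS12 GoLoco peptide in 10 mM Tris pH 7.5, 150 mM NaCl, 0.1 mM GDP, 0.05% NP40, 10 min at room temperature with compound.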

[10] = qHTS Assay for Identification of Small Molecule Agonists for Thrombopoietin (TPO) Signaling Pathway (AID 917; active = well fitted curve in the direction sought with a large enough effect; an effect the other way counts as inactive or inconclusive; note: % is set by controls: 0 for no effect and ±100 for the full control effect); conditions: TPO signaling pathway reporter cells, agonist qHTS, stimulated with TPO at its EC50; series mostly up to 38.5 µM
In short: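 IL-3-dependent murine pro-B Ba/F3 cells, stably transfected with human TPO receptor and GpIIb-promoter luciferase, are incubated 24 hrs at 37 C with test compound and 26 pM TPO; luciferase signal is read after 10 min at room temperature.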

[11] = target: Pyruvate kinase PKM (Homo sapiens) (UniProt P14618); assay: qHTS Assay for Activators of Human Muscle Pyruvate Kinase (AID 954; active = well fitted curve in the direction sought with a large enough effect, not every such curve was filed as active;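 note: 0% = uninhibited enzyme and -100% = no enzyme or full thiadiazolimine inhibition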); conditions: purified human muscle pyruvate kinase, luciferase-coupled luminescence, 1 h; series mostly up to 57.5 µM
Pyruvate kinase PKM (Homo sapiens), sequence (P14618 whole entry, looked up): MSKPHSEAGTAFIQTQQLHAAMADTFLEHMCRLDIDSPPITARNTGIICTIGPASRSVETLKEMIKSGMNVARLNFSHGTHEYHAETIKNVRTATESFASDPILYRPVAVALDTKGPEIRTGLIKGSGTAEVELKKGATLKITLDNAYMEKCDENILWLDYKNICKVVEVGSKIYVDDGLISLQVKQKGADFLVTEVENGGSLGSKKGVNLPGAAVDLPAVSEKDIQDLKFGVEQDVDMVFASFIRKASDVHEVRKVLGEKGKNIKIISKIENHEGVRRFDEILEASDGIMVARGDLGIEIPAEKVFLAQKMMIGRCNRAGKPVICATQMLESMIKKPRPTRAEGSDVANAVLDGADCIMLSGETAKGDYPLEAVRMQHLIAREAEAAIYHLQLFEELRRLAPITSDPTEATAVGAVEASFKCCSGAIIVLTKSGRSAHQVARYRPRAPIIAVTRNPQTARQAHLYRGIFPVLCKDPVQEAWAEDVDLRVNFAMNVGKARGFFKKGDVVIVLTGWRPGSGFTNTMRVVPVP
In short: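 Human PKM2 activity is measured as ATP generation, detected by luciferase-coupled luminescence. The enzyme (0.1 nM) acts on 0.5 mM PEP and 0.1 mM ADP for 1 h at ambient temperature; data are normalized to uninhibited and full-inhibition wells.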

[12] = target: Alpha-galactosidase A (Homo sapiens) (UniProt P06280); assay: Counterscreen for Glucocerebrosidase Inhibitors: qHTS Assay for Human alpha-Galactosidase at pH 4.5 (AID 992; active = well fitted curve in the direction sought with a large enough effect; an effect the other way counts as inactive or inconclusive; note: 0% is about no effect); conditions: purified enzyme, fluorogenic substrate; series mostly up to 76.9 µM
Alpha-galactosidase A (Homo sapiens), sequence (P06280 whole entry, looked up): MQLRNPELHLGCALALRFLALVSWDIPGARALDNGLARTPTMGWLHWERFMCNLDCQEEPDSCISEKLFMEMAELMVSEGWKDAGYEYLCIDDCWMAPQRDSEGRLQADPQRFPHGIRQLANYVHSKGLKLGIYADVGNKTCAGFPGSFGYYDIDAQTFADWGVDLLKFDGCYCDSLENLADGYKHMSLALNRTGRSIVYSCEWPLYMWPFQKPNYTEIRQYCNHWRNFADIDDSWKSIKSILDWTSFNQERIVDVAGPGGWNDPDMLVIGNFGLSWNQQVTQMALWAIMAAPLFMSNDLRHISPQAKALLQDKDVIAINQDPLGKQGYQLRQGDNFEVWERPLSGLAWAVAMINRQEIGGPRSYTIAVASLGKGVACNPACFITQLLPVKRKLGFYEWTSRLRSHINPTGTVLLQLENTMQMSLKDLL
In short: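 Quantitative HTS: compounds tested from 0.7 nM up to 77 uM against 2 nM enzyme with 80 uM 4-MU alpha-D-galactopyranoside. The 20 min room-temperature reaction is stopped with 1M NaOH/1M glycine, pH 10.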

[13] = target: alpha-glucosidase (Oryza sativa, rice) (UniProt Q653V4); assay: Counterscreen for Glucocerebrosidase Inhibitors: qHTS Assay for Rice alpha-Glucosidase at pH 5.0 (AID 997; active = well fitted curve in the direction sought with a large enough effect; an effect the other way counts as inactive or inconclusive;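 note: 0% = full activity with enzyme and -100% = basal without enzyme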); conditions: rice alpha-glucosidase enzyme activity; series mostly up to 76.9 µM
In short: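 Rice alpha-glucosidase (4 nM final) with 400 uM 4-methylumbelliferyl-alpha-D-glucopyranoside in citrate buffer pH 5.0, 20 min at room temperature, stopped at pH 10; fluorescence 365/440 nm, compounds 0.7 nM–77 uM, AC50 from Hill fits.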

[14] = target: Cytochrome P450 3A4 (Homo sapiens) (UniProt P08684); assay: qHTS Assay for Inhibitors and Substrates of Cytochrome P450 3A4 (AID 884; active = well fitted curve in the direction sought with a large enough effect; an effect the other way counts as inactive or inconclusive; note: % is set by controls: 0 for no effect and ±100 for the full control effect; nearly all actives have a fitted effect of over 50% in size); conditions: recombinant CYP3A4, Luciferin-PPXE luminescence; series mostly up to 57.1 µM
Cytochrome P450 3A4 (Homo sapiens), sequence (P08684 whole entry, looked up): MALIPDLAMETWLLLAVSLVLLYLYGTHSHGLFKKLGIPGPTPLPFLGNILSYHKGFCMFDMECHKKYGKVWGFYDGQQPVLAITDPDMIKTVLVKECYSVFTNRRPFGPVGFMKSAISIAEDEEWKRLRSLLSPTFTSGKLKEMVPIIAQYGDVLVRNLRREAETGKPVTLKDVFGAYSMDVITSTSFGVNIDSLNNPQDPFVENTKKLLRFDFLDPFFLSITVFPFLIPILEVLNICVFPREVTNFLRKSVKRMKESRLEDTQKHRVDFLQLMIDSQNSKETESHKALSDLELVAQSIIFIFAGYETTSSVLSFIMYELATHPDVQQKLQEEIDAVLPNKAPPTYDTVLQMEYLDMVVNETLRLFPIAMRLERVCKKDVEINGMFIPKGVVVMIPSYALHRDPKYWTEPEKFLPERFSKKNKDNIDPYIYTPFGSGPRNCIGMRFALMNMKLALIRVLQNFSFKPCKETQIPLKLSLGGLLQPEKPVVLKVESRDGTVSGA
In short: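 20 nM human CYP3A4 with 25 uM Luciferin-PPXE (at KM) in 200 mM KPO4, preincubated 10 min with compound; NADPH regeneration started a 60 min RT reaction. Luciferin detected by luminescence, normalized to 57 uM ketoconazole as full inhibition.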

[15] = Confirmation and Secondary Assay for Modulators of Hemoglobin Beta Chain Splicing at IVS2 654 locus (AID 910; active = well fitted curve in the direction sought with a large enough effect; an effect the other way counts as inactive or inconclusive;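 note: per-well total GFP intensity by laser scanning cytometry after 2-day treatment; % of control where 0% means no effect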); conditions: HeLa EGFP-654 splicing reporter, GFP fluorescence, 48 h; series mostly up to 38.3 µM
In short: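 HeLa cells stably carrying EGFP interrupted by mutant beta-globin IVS2-654 intron (CMV-driven) were treated with compound for 2 days at 37C; corrected splicing was scored as total peak GFP intensity per well (488 nm excitation, 500-520 nm emission).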

[16] = target: Muscarinic acetylcholine receptor M1 (Rattus norvegicus) (UniProt P08482); assay: qHTS Assay for Antagonists of Acetylcholine Muscarinic M1 Receptor: Measurement of IP-One Response (AID 944; active = well fitted curve in the direction sought with a large enough effect; an effect the other way counts as inactive or inconclusive; note: nearly all actives have a fitted effect of over 75% in size); conditions: CHO-M1 cells, IP-One HTRF, antagonist mode; series mostly up to 46.1 µM
Muscarinic acetylcholine receptor M1 (Rattus norvegicus), sequence (P08482 whole entry, looked up): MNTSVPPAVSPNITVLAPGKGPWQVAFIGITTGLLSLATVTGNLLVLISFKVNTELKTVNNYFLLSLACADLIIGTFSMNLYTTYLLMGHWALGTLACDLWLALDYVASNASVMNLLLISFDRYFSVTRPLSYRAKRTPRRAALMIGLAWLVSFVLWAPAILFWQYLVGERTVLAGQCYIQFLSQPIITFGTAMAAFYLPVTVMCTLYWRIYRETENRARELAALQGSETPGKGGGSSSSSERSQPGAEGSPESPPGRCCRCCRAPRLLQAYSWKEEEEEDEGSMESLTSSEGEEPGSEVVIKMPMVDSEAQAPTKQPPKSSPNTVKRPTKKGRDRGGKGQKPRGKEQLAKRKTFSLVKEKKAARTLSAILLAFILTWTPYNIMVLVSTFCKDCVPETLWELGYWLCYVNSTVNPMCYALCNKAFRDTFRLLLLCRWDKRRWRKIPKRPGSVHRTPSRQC
In short: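 CHO cells expressing rat M1 receptor, recovered overnight, were pre-incubated 10 min with compound, then stimulated 30 min with carbachol at EC80 (200 nM) in LiCl-containing buffer, pH 7.4. IP1 accumulation was read by HTRF (620/665 nm).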

NC(=O)[C@@H]1CCCNC1
inactive: Potency [1] > 11.4 µM | activity change, negative = inhibition [2] 6.45% | activity, negative = inhibition [3] 14.3% | Potency [4] > 46 µM | Potency [5] > 9.22 µM | Potency [6] | Potency [7]

OCCN[C@@H]1c2cc(Cl)ccc2-c2c(Cl)cc(Cl)cc21
inactive: Potency [1] > 11.4 µM | activity change, negative = inhibition [2] -8.6% | activity, negative = inhibition [3] 4.1% | Potency [4] > 46 µM | Potency [5] > 9.22 µM | Potency [6]

CC[C@H]1C(=O)OC[C@H]1Cc1cncn1C
inactive: Potency [1] > 11.4 µM | Potency [8] | Potency [6] | Potency [7] | outcome [9] | outcome [10] | outcome [11] | outcome [12] | Potency [13]

CN(C)c1ccc(C(c2ccc(N(C)C)cc2)c2ccc([N+](=O)[O-])cc2)cc1
inactive: Potency [1] > 11.4 µM | activity change, negative = inhibition [2] -16.6% | activity, negative = inhibition [3] 14.9% | Potency [4] > 46 µM | Potency [5] > 9.22 µM | Potency [7]

N=c1ccn2c(n1)O[C@@H]1[C@@H](O)[C@H](CO)O[C@H]12
inactive: Potency [14] | outcome [15] | Potency [16]
